TROY signal inh: TROY signaling inhibition | Q293 LMP1-TROYcd NF-kB luciferase reporter, 4 h | inhibition, % at 10 µM | 360,000 tested, 0.98% active | AID 1347056;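 active = compounds whose plate-normalised and pattern-corrected inhibition of the luciferase reporter signal at the single screening dose is 50% or more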
Platelet DG rel: modulates dense granule release in human platelets; human platelet-rich plasma, SFLLRN dense granule ATP release, luminescence; inhibition, %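 (compounds screened at 7.5 µM in platelet-rich plasma)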; 300,000 tested, 0.22% active;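 active = mean replicate score, as percent of positive control, at or above 50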
TWEAK Fn14 block: inhibitors of TWEAK-Fn14 interaction signaling. 360,000 tested, 2% active. TWEAK-stimulated Fn14 reporter cells, luciferase luminescence, 8 h. inhibition, % at 10 µM; in the data active = inhibition above about 50%
PPC-1+TRAIL kill: PPC-1 cancer cell killing with TRAIL present; PPC-1 cells + TRAIL, ATPLite viability luminescence; cell killing (% activity), % at 4 µM or 5 µM; 220,000 tested, 0.41% active; AID 1443;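 active = cell killing above 50% in the first pass at 4 µM, then a duplicate retest at 5 µM averaging 50% or more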;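 also: plate controls were cells with TRAIL plus DMSO for no effect and medium-only wells lacking cells for full effect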
TRAIL sens C8: caspase-8 TRAIL sensitization. NB7+C8 cells + TRAIL, ATPlite viability luminescence. inhibition (viability loss, TRAIL sensitization), % at 10 µM. 360,000 tested, 1% active;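 active = compounds causing at least 50% loss of cell viability in the single-dose screen, relative to plate controls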
HSP90 inh: blocks HSP90-mediated luciferase refolding in reticulocyte lysate. Rabbit reticulocyte lysate, luciferase refolding luminescence, 3 h. inhibition, % at 5.6 µM. 290,000 tested, 0.91% active. AID 1789;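 active = inhibition above the screen-wide mean plus 3 SD, computed separately per campaign, cut at about 16% in these data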;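 also: 0% = DMSO wells and 100% = 60 µM geldanamycin wells; inhibitors lower the luminescence because luciferase stays unfolded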
HSP90 inh confirm: confirmation of HSP90 inhibitors | rabbit reticulocyte lysate, luciferase refolding luminescence, 3 h | 2,300 tested, 64% active | shares compounds with HSP90 inh | inhibition, % at 5.9 µM | AID 1846; in the data active = inhibition above about 18%;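 also: 0% = vehicle wells and 100% = reference inhibitor wells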
luciferase ctr: blocks native firefly luciferase in HSP90 counter-screen | purified native firefly luciferase, luminescence | AID 1847 | 2,300 tested, 48% active | inhibition, % at 5.9 µM | shares compounds with HSP90 inh;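 active = inhibition above the mean inhibition of all tested sample wells plus 3 SD, cut at about 10% in these data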;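 also: 0% = DMSO with luciferase and 100% = wells lacking luciferase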
Target sequence (P08659 whole entry, looked up): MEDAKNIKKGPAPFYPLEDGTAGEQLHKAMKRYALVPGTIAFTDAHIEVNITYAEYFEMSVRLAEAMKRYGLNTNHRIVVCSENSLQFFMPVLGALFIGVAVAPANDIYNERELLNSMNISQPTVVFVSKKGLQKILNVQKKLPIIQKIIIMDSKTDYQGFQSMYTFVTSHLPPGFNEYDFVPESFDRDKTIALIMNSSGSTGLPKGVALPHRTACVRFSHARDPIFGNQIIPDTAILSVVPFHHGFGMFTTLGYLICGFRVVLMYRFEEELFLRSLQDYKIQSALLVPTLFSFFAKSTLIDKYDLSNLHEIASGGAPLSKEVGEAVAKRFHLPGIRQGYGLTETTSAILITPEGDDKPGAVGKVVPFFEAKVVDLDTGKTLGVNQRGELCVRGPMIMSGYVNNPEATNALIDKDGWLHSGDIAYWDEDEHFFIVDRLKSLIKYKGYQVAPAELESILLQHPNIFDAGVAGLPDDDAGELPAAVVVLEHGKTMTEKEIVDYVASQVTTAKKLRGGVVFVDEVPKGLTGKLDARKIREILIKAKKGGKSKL
Starred values were filed as active, the others as inactive; nt = no result given. The list is not random: actives were taken first. Their share in the collection is about 3.5%.

SMILES	TROY signal inh	Platelet DG rel	TWEAK Fn14 block	PPC-1+TRAIL kill	TRAIL sens C8	HSP90 inh	HSP90 inh confirm	luciferase ctr
c1ccc(-c2ccc(-c3ccccn3)nn2)nc1	nt	21.0	nt	16.3	nt	27.6*	54.1*	36.0*
O=C(Nc1ccccc1Br)c1ccc(N2CCCC2=O)cc1	-18.0	-7.1	-12.0	nt	11.3	nt	nt	nt
COc1ccc(/C=C/C(=O)N2CCN(S(=O)(=O)c3ccccc3)CC2)cc1OC	2.1	-10.1	19.8	1.2	-9.4	-3.0	nt	nt
Cc1cc(NC(=O)CSc2nnc(-c3ccc([N+](=O)[O-])cc3)o2)no1	-6.8	-3.4	4.3	nt	-1.3	6.6	nt	nt
CCOC(=O)c1oc2ccc(S(=O)(=O)N3CCC(C)CC3)cc2c1C	2.5	9.5	9.0	15.7	-4.5	21.5*	-1.7	-9.2
CC(=O)N/N=C/c1c(C)[nH]n(-c2ccccc2)c1=O	-10.8	-6.8	6.4	-2.1	-1.6	1.3	nt	nt
CCOc1ccc(-c2nc(CSCC(=O)N3CCN(C(=O)c4ccco4)CC3)c(C)o2)cc1	4.4	3.9	-3.5	-3.7	2.9	37.2*	46.0*	-5.0
COc1cc(/C=N/Nc2ccc(Cl)c(C(=O)O)c2)ccc1OC(=O)c1ccccc1F	-45.7	-2.7	-10.8	nt	-20.0	54.5*	79.7*	-27.8
Cc1cc(NC(=O)NC(=O)c2ccc(F)cc2F)n[nH]1	20.9	7.8	44.8	27.9	23.1	22.7*	39.2*	25.6*
Cc1ccc(/C=N/Nc2ccc(Cl)c(C(=O)O)c2)s1	-23.8	7.9	-1.3	23.9	-9.2	24.1*	76.7*	37.3*
COc1ccc2cc(-c3ccccc3)ncc2c1	-27.0	41.2	41.6	nt	62.3*	20.2*	23.7*	10.3*
Cc1ccc(-c2nc(-c3ccccn3)no2)cc1[N+](=O)[O-]	24.6	24.3	61.8*	33.7	52.0*	29.7*	57.8*	52.3*
Cc1c(NC(=S)NC(=O)c2sc3ccccc3c2Cl)cccc1C(=O)O	1.7	8.8	14.3	3.8	18.0	43.1*	63.3*	11.0*
Cc1c(C(=O)O)cccc1-n1c(C)cc(/C=N/NC(=O)c2cc3ccccc3o2)c1C	-3.1	2.9	-10.2	15.2	6.6	21.5*	14.5	-11.1
O=C(Cc1ccccc1)NNc1ccc2ccccc2c1	50.7*	-0.4	32.0	9.7	-2.3	38.6*	5.2	-2.8
CCOC(=O)c1[nH]cc(-c2ccccc2)c1N1CCOCC1	-11.9	nt	8.4	22.4	-4.0	18.1*	0.3	-1.9
COc1ccccc1NC(=O)CSc1nccn1Cc1ccccc1	-33.8	-8.0	-6.9	nt	-9.9	0.8	nt	nt
CC(=O)c1ccc(NC(=O)CSc2nc(N3CCOCC3)nc(N3CCOCC3)n2)cc1	-34.2	0.4	-20.2	nt	2.8	2.7	nt	nt
COc1ccc(CN2CCNC(=O)C2CC(=O)NC2CCCCCCC2)cc1C (stereo not drawn)	-4.1	-3.7	2.0	nt	-1.8	-1.3	nt	nt
Cc1csc(SCC(=O)c2cc(C)n(Cc3cccs3)c2C)n1	12.1	-3.5	-10.9	30.3	78.9*	65.1*	84.9*	81.1*
O=C(O)CSc1nnc(CSc2nc3ccccc3s2)n1-c1ccccc1	0.2	1.6	-2.4	4.0	9.7	-4.1	nt	nt
COC(=O)c1cc(S(=O)(=O)NCc2ccc(F)cc2)cn1C	-10.1	2.3	-10.1	nt	2.4	-0.4	nt	nt
O=C(Nc1cccc(OCC(=O)N2CCOCC2)c1)c1cccc([N+](=O)[O-])c1	10.3	7.8	23.7	23.7	-10.9	1.5	nt	nt
CCOc1ccc(/C=C(\C#N)C(=O)NC2CC2)c(OCC)c1	-35.2	-10.7	-31.9	nt	-19.6	nt	nt	nt
O=C(O)c1ccc(COc2ccc3c(c2)CCC3)cc1	-24.1	13.0	39.1	6.6	-0.9	48.9*	62.9*	16.8*
SMILES	TROY signal inh	Platelet DG rel	TWEAK Fn14 block	PPC-1+TRAIL kill	TRAIL sens C8	HSP90 inh	HSP90 inh confirm	luciferase ctr
COc1ccc(-c2nc(CN3CCC(C(=O)N4CCOCC4)CC3)c(C)o2)c(OC)c1	4.4	-0.9	2.4	nt	0.7	-1.4	nt	nt
C=CC[C@@H](Cc1ccc(F)cc1)C(=O)OC[C@@H]1CCCN1C(=O)[C@H](CC=C)CC(=O)NCCO	-15.9	nt	-0.3	nt	-12.7	nt	nt	nt
CCc1ccc(OCc2ccc(C(=O)OC)o2)cc1	-65.5	-2.2	-21.4	nt	6.4	56.1*	74.9*	-14.5
Cc1cc(C(=O)Nc2ccccn2)cs1	-6.3	10.4	40.1	29.1	14.6	24.9*	16.3*	4.5
CCCCNC1=CC(=O)C(=O)c2ccccc21	-24.2	7.1	13.2	nt	32.3	24.3*	18.8*	-2.8
C=CCN(c1ccccc1OC)S(=O)(=O)c1cccc(C(=O)OCC(=O)N2CCOCC2)c1	-5.4	nt	-0.4	nt	1.8	nt	nt	nt
CCn1c(C)nc2cc(N)ccc21	36.1	3.4	31.6	8.0	24.7	34.1*	8.4	-1.8
Nc1ccc(-c2cnc(-c3ccc(N)cc3)nc2)cc1	-4.3	-2.4	66.6*	-10.0	73.4*	21.3*	26.2*	19.0*
CN(C)c1ncnc2c1ncn2C1CCCO1 (stereo not drawn)	2.8	nt	3.8	nt	-7.4	nt	nt	nt
CN(Cc1ccc(F)cc1)C(=O)C(Cc1ccccc1)NC(=O)c1ccccc1 (stereo not drawn)	16.1	-1.0	22.7	nt	20.4	nt	nt	nt
Cc1noc(C)c1S(=O)(=O)N(C)C[C@H]1OCc2cnnn2CCCC(=O)N([C@@H](C)CO)C[C@H]1C	-5.7	nt	14.9	nt	3.8	nt	nt	nt
COc1ccc(/C=C/c2onc(C)c2S(=O)(=O)N2CCC(C(=O)N3CCC(C)CC3)CC2)cc1	1.5	1.6	18.0	nt	15.1	2.7	nt	nt
Nc1ccc2nc(-c3ccccc3)c(-c3ccccc3)nc2c1	1.3	-4.8	12.2	nt	5.6	6.0	nt	nt
COc1cccc(CNc2nc3cc(-c4cccc(Cl)c4)sc3c(=O)n2C)c1	5.5	nt	-28.1	nt	7.5	nt	nt	nt
O=C(Nc1ccc(Br)cc1)c1cccc(OC(=S)N2CCOCC2)c1	32.1	-0.9	26.5	nt	22.0	-4.0	nt	nt
CCC(C)NC(=O)c1cc(S(=O)(=O)N2CCCCC2)c[nH]1 (stereo not drawn)	1.8	-10.3	-0.4	nt	-16.9	-1.5	nt	nt
Cc1oc(-c2ccc3c(c2)OCCO3)cc1C(=O)NC(CCC(=O)O)C(=O)O (stereo not drawn)	-2.3	-0.8	11.7	4.1	-24.2	63.8*	77.3*	33.1*
S=C(Nc1cccnc1)Nc1ccccc1Br	22.3	-4.9	-2.8	0.9	19.1	25.5*	-9.8	-10.5
Nn1c(SCc2ccc(C(=O)O)cc2)nnc1-c1ccc(Cl)cc1Cl	-37.3	-7.9	33.7	nt	-8.9	4.0	nt	nt
COc1ccccc1/C=C/C(=O)NC(=S)Nc1ccccn1	-29.5	-3.0	-4.4	nt	8.7	4.0	nt	nt
COc1ccc2c(c1OC)C(=O)OC2Nc1nc(-c2cc3ccccc3oc2=O)cs1 (stereo not drawn)	-49.2	14.3	17.7	7.6	43.6	63.6*	13.6	2.3
Cc1ccc(CS(=O)(=O)CCC(=O)NCc2ccccc2Cl)cc1	-13.9	-4.6	19.2	nt	-3.3	2.9	nt	nt
